Test results from PubChem BioAssay (Tox21).
Results filed as inconclusive are left out. Values without a mark were called inactive. The call rests on the fitted dose curve; in most records, active means well fitted activation curve with a large enough effect in the repeat runs; inconclusive means weak or mixed curves; inactive means flat fitted curve, though single readings scatter. Where a SMILES comes first, the peptide text is derived from it. [ ]: non-standard residue; d: D form. pGlu = O=C1CC[C@@H](C(=O)O)N1

Experiment: A CellTox Green Cytotoxicity Assay to monitor cytotoxicity in HEK293 cells - 16 hour (AID 1224888); further: nearly all actives have a fitted effect of over 35% in size
Details: CellTox Green fluorescence, active compounds read high; series mostly up to 76.8 µM; activity change: at the top concentration
Description: National Center for Advancing Translational Sciences [NCATS]
NIH Chemical Genomics Center [NCGC]
U.S. Environmental Protection Agency [EPA]
National Institutes of Environmental Health Sciences [NIEHS]
National Toxicology Program [NTP]
Cell-based models are critical for drug discovery. Determining the natural cytotoxic effects resulting from test compounds is an essential research activity. A CellTox Green Cytotoxicity Assay to monitor cytotoxicity in real time of continues cell culture during 40 hours of the compound treatment was used to screen Tox21 10K library compounds in Hek293 cells. CellTox Green Cytotoxicity Assay is a nonlytic, homogeneous, biofluorescent method to measure cytotoxicity in cell culture after experimental manipulation. The assay system uses a proprietary asymmetric cyanine dye that is excluded from viable cells but preferentially stains the dead cell's DNA. […] Viable cells produce no appreciable increases in fluorescence. Therefore, the fluorescence signal produced by the binding interaction with dead cell DNA is proportional to cytotoxicity.
The mixture of Hek293 cell suspension and reagents were dispensed at 600cells/6 ul/well in 1536-well tissue culture treated black solid bottom plates using a Multidrop dispenser. After the assay plates were incubated at a 37 C/5% CO2 incubator for 5 hours, 23 nL of compounds dissolved in DMSO, positive and negative controls was transferred to the assay plate by a pintool work station. The plates were incubated at 37 C for 40 hours. The fluorescence intensity were measured at 0h, 8h, 16h, 24h, 32h and 40h time points using ViewLux plate reader during compound treatment.
On the % scale 0 is the no-effect control and ±100 the full control effect.

Row | Compound | activity change
1 | O=C(O)CCSCCC(=O)O | -7.32%
2 | CC(=O)O[C@@]12CO[C@@H]1C[C@H](O)[C@@]1(C)C(=O)[C@H](O)C3=C(C)[C@@H](OC(=O)[C@H](O)[C@@H](NC(=O)OC(C)(C)C)c4ccccc4)C[C@@](O)([C@@H](OC(=O)c4ccccc4)[C@H]21)C3(C)C | -1.03% [at 35.3 µM]
3 | O=C(CO)[C@@H](O)[C@H](O)[C@H](O)CO | 4.55%
4 | CNCCO | 2.2%
5 | O=C1NC(=O)C2CC=CCC12 (stereo not given) | -0.195%
6 | CCOC(=O)CCC(=O)OCC | -13.7%
7 | NC(=O)N[C@@H](CCC(=O)O)C(=O)O | -0.157% [at 35.3 µM]
8 | CCC(C)(CN(C)C)OC(=O)c1ccccc1 (stereo not given) | 1.91% [at 35.3 µM]
9 | CCOCC(C)O (stereo not given) | 5.35%
10 | C=C(C)C(=O)OCC1CCCO1 (stereo not given) | -15.7%
11 | CCN(Cc1ccccc1)c1ccccc1 | 16.3%
12 | O=C(c1ccccc1)C1(O)CCCCC1 | 21.3%
13 | CC1(C)[C@@H]2CC[C@@]1(C)[C@H](O)C2 | -13.3%
14 | CC(C)C[C@@H](N)C(=O)O | 1.15% [at 15.8 µM]
15 | C[N+](C)(CCOc1ccccc1)Cc1cccs1 | -17% [at 35.3 µM]
16 | Cc1coc2ccccc2c1=O | -5.97% [at 35.3 µM]
17 | CC[N+](CC)(CC)CCOc1cccc(OCC[N+](CC)(CC)CC)c1OCC[N+](CC)(CC)CC | -3.44% [at 35.3 µM]
18 | O=S(=O)(O)c1cccc(S(=O)(=O)O)c1 | -4.13%
19 | O=S(=O)(O)c1cccc2ccccc12 | 15.4%
20 | CCOC(=O)c1ccccc1 | 2.07%

Row | Compound | activity change
21 | CCNC(=O)[C@@H]1CCCN1C(=O)[C@H](CCCN=C(N)N)NC(=O)[C@H](CC(C)C)NC(=O)CNC(=O)[C@H](Cc1ccc(O)cc1)NC(=O)[C@H](CO)NC(=O)[C@H](Cc1c[nH]c2ccccc12)NC(=O)[C@H](Cc1cnc[nH]1)NC(=O)[C@@H]1CCC(=O)N1 ([pGlu]HWSYGLRP-NHEt) | -1.5% [at 35.3 µM]
22 | CCCO[Si](OCCC)(OCCC)OCCC | -4.53%
23 | CCN1C=CN(C)C1C (stereo not given) | -18.6%
24 | CC(CC=O)CC(C)(C)C (stereo not given) | 2.41%
25 | CO/N=C(\C(=O)N[C@@H]1C(=O)N2C(C(=O)O)=C(CSc3nc(=O)c(O)nn3C)CS[C@H]12)c1csc(N)n1 | -4.17% [at 35.3 µM]
26 | CCN(CC#N)c1cccc(C)c1 | 0.252%
27 | COc1ccccc1OCC1CNC(=O)O1 (stereo not given) | -4.25% [at 35.3 µM]
28 | NC(CCC(=O)O)C(=O)O (stereo not given) | 14.2%
29 | CCCc1ncc(C[n+]2ccccc2C)c(N)n1 | -3.77% [at 35.3 µM]
30 | CCCCCCCCCC[N+](C)(C)[O-] | -11.9%
31 | O=C(c1ccccc1O)c1ccccc1O | 18.1%
32 | COc1ccnc(CS(=O)c2nc3cc(OC(F)F)ccc3[nH]2)c1OC (stereo not given) | -4.92%
33 | CC(=O)c1ccc2ccccc2c1 | 2.13%
34 | CC(C)c1ccc2ncccc2c1 | 3.77%
35 | CC1=C(C/C=C(\C)CCC[C@H](C)CCC[C@H](C)CCCC(C)C)C(=O)c2ccccc2C1=O | -2.14% [at 35.3 µM]
36 | CCCc1nn(C)c2c(=O)[nH]c(-c3cc(S(=O)(=O)N4CCN(C)CC4)ccc3OCC)nc12 | -16.5% [at 35.3 µM]
37 | C=CC(=O)OCCCl | 0.337%
38 | N[C@@H](CCC(=O)O)C(=O)O | -0.165%
39 | CCCC[N+](C)(CCCC)CCCC | -1.31%
40 | OCCc1ccccn1 | -7.83%
